This is one part of a sample in which hits are shown more often than they occur.
KDM5B inhibitor = KDM5B demethylase inhibition; Q9UGL1; 220,000 tested, 2.6% active; KDM5B demethylase, FDH-coupled NADH fluorescence (FDH is formaldehyde dehydrogenase); Potency, µM (top dose mostly 57.7 µM), actives largely listed as inhibitors; active means well fitted inhibition curve with a large enough effect; further: nearly all actives have a fitted effect of over 70% in size
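Coupled FDH/NAD⁺ fluorescence readout. KDM5BΔAP 200 nM final; compound titration, 10 min RT preincubation; substrate mix 12.5 µM H3K4me3, 25 µM 2-OG, 50 µM Fe(II), 100 µM ascorbate, 0.25 mM NAD⁺, 0.25 U/mL FDH; ΔRFU over 30 min.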
Hits are given with their value; n = inactive; [ ] = another dose, or the depositor's remark.

SMILES | KDM5B inhibitor
COc1ccc(-c2nc3cc(C)ccn3c2NC(=O)c2cccc(F)c2)cc1 | n
CN1Cc2cccn2CC1CNC(=O)c1ccsc1 (stereo not given) | 20µM
Cn1nc(C(=O)NCC2CCC2)c2ccccc2c1=O | n
O=C(N[C@H]1CCN2C(=O)c3cc(-c4cccc(C(F)(F)F)c4)ccc3NC(=O)[C@@H]2C1)c1ccncc1 | n
CN(C)c1cc(=O)c2ccnc(N3CCN(c4ccccn4)CC3)c2o1 | n
CCc1nc2ccccc2c(C(=O)OCC(=O)NC(C)C(C)C)c1C (stereo not given) | n
COc1ccc(-c2nc(-c3c(C)noc3C)cc3c2cc(C)n3CCN(C)C)cc1OC | n
O=C(c1cc(F)ccc1F)N1CCCC(Cc2nncn2CC2CC2)C1 (stereo not given) | n
O=S(=O)(Nc1nc2ccccc2nc1NCc1ccccc1Cl)c1cccs1 | n
CN1Cc2cccn2CC1CNC(=O)Nc1ccccc1 (stereo not given) | n
O=C(Nc1cnc(-c2ccc(Cl)cc2)nc1)c1cccc(F)c1 | n
COc1ccc(-c2nc3c(C)cccc3cc2CN2CC[C@@H](O)C2)cc1 | 18µM
COC(=O)Nc1ccc(CNC(=O)c2cccc(C)c2)cc1 | n
CCCn1c(=O)[nH]c(=O)c2c3c(cnc21)C(=O)CC(c1ccccc1)C3 (stereo not given) | n
Cc1ccc(COC(=O)c2ccc(C(=O)c3ccccc3)cc2)cc1 | n
Cc1noc(-c2cn(C3CCCN(C(=O)c4ccccc4)C3)nn2)n1 (stereo not given) | n
O=C(Cc1cccc(Cl)c1)NC1CC(=O)N(Cc2ccc(F)cc2)C1 (stereo not given) | n
O=C1CCN(C(=O)c2ccsc2)CCCOCCN1 | n
C/C(=N/NC(=O)c1ccccc1)c1ccc(C)cc1 | n
COCc1ccc(CNC(=O)c2cccc(C#N)c2)cc1 | n
CC(C)(C)c1nc(C(=O)N2CCN(c3ncccn3)CC2)n2ccccc12 | 79.4µM
Cc1ccc(-c2ccc(=O)n(Cc3noc(C(=O)NCc4ccco4)n3)n2)cc1 | n
Cc1noc(-c2ccn3c(CNC(=O)c4ccccc4F)nnc3c2)n1 | n
O=C(CCC1CCCC1)Nc1cccc2ncccc12 | n
CC(C)CCNC(=O)c1cccc(C#N)c1 | n
SMILES | KDM5B inhibitor
Cc1cc2cc(-c3c(C)noc3C)nc(NC3CC3)c2o1 | n
O=C(c1ccc(Cl)cc1)N1CC2(CCCN2Cc2cc(F)c(F)c(F)c2)Cc2ccccc21 (stereo not given) | n
N#Cc1ccc(-c2ccc(OCC(=O)c3ccc4c(c3)OCCCO4)cc2)cc1 | n
Cc1cc(C)c(CNC(=O)c2cc(-c3ccccc3O)cc3c2OCCN3C)c(=O)[nH]1 | 35µM
O=C(c1cc(Br)cn2ccnc12)N1CCC(N2CCCCC2)CC1 | 28µM
Cc1cccc(NC(NC(=O)c2ccccc2C)C(Cl)(Cl)Cl)c1 (stereo not given) | n
O=C(NC1CCCC1)O[C@H]1COCCN(c2nc3ccccc3o2)C1 | n
Cn1cc(C(=O)NCCNC(=O)Cc2ccc(F)cc2)c2ccccc21 | n
CCn1c(N2CCN(CCCc3ccccc3)CC2)nc2c1c(=O)[nH]c(=O)n2C | n
Cc1ccc(CNCc2ccc(-c3ccc(F)c(Cl)c3)o2)cc1 | n
CSc1nc(Cl)cc(Sc2ccc(C)cc2)n1 | n
CCOc1cccc(CC(=O)N2CCc3c([nH]c4ccccc34)C2c2ccc(C)cc2)c1OCC (stereo not given) | n
Cc1nn2c(c1-c1cccnc1N1CCOCC1)N(Cc1ccc3c(c1)CCO3)CCC2 | 25µM
COc1ccc(NC(=O)C2CCCN(c3nnc(-n4c(C)ccc4C)s3)C2)cc1OC (stereo not given) | n
CCOC(=O)C1=CN(c2ccc(OCC)cc2)C=C(C(=O)OCC)C1c1ccc2c(c1)OCO2 | n
O=C(N/N=C/c1ccc(Cl)cc1)c1cccs1 | n
COc1ccc(C(=O)N2CCCN(c3cc(-c4ccc(OC)cc4)[nH]n3)CC2)cc1 | n
COCCOc1ncccc1-c1noc([C@@H]2CCCN2C2CCN(C(C)=O)CC2)n1 | n
CCCCNC(=O)CCn1nc(-c2ccc(Cl)cc2)c2ccccc2c1=O | n[11.5 µM]
Cc1noc(C)c1-c1cc2cc(CN(C)C)oc2c(Nc2cccnc2)n1 | 28µM
CCCCCCn1nc(C(=O)Nc2ccc(NC(C)=O)cc2)c2ccccc2c1=O | n
CCCC(=O)Nc1ccc(CNCc2ccc(F)cc2F)cc1 | n
O=C(c1ccc(Cl)nc1)N1CCCN(c2nc3ncccc3o2)CC1 | n
Cn1cc(C(C(=O)O)N2CCN(c3ncccn3)CC2)c2cc(C(=O)O)ccc21 (stereo not given) | n
COc1ccccc1C(=O)N1CCC2(CC1)CN(c1ncccn1)CC2CO (stereo not given) | 25µM
SMILES | KDM5B inhibitor
O=C(NCCC1=CCCCC1)c1noc(-c2ccc[nH]c2=O)n1 | 31.6µM
C=CCn1c(SCCCCCC)nc2c1c(=O)n(C)c(=O)n2C | n
O=C(NC1CCN(c2nc3ncccc3o2)CC1)C1CC1 | 28µM
CS(=O)(=O)Cc1cccc(C(=O)Oc2ccc(C34CC5CC(CC(C5)C3)C4)cc2)c1 | n
C/C(=N/O)c1cc(C)ccc1O | n
O=C(c1cccc(Cl)c1)N1CCN(c2cc(-c3ccc(Cl)cc3)[nH]n2)CC1 | n
O=C(c1ccc(-c2ccco2)cc1)N1CCOC(c2ccccc2)C1 (stereo not given) | 28µM
O=C(NCCO)c1nc(-c2cccc3[nH]ccc23)no1 | n
O=C(Cn1nc2c(cc1=O)CCCCC2)N1CC=C(c2c[nH]c3ccccc23)CC1 | 18µM
Cc1ccc(C(C)NS(=O)(=O)c2cccs2)o1 (stereo not given) | n
CC(Sc1ncnc2ccccc12)C(=O)Nc1ccc(Cl)cc1Cl (stereo not given) | n
O=C(NCc1ccccc1F)c1ccc(-c2ccccc2)cc1 | n
O=C(CN1CCCC1c1ccccc1)Nc1ccc(F)cc1 (stereo not given) | n
CCN(CC)S(=O)(=O)c1cc(C(=O)Nc2cc3c(cc2C#N)OCO3)ccc1OC | n
COc1ccc(-c2cc(C(=O)NC3CC3)c3c(C4CCNC4)noc3n2)cc1 (stereo not given) | 79µM
CC(C)c1ccc(NC(=O)c2cc3c(s2)CCC3)cc1 | n
CSc1ccc(NC(=O)Nc2cccc(-c3ccc(N4CCOCC4)nn3)c2)cc1 | n
CC(C)NC(=O)COc1ccc(/C=N/NC(=O)C(C)SCc2ccccc2)cc1 (stereo not given) | n
COc1ccc(-c2nc(-c3nnn4c3COC(c3ccc(C)cc3)C4)no2)c(OC)c1 (stereo not given) | 20µM
CCOc1ccccc1C(=O)N1CCC2(CC1)N(C)C(=O)CS2(=O)=O | n
CC(C)CNC(=O)C(C)SCc1ccccc1 (stereo not given) | n
COc1ccc(C2C=C(c3ccc(Cl)cc3)Nc3nnnn32)c(OC)c1OC (stereo not given) | n
COc1ccc(NC(=O)Cc2c[nH]c3ncc(-c4ccccc4)cc23)cc1 | n
COC(=O)[C@@H]1Cc2ncn(Cc3ccc(OC)cc3)c2CN1S(=O)(=O)c1cccc(C(F)(F)F)c1 | n
CC(=O)N[C@@H]1Cc2ccccc2[C@H]1NC(=O)CCc1cc2n(n1)CCCNC2 | n
Cc1ccc(C(=O)CCC(=O)NC(C)C2CC3CCC2C3)cc1C (stereo not given) | n
CCOC(=O)C(C)Oc1ccc2c(=O)c(-c3ccc(Cl)cc3)c(C)oc2c1 (stereo not given) | n
Cc1cc(C(=O)NCCCOC(C)C)c2c(C3CCNC3)noc2n1 (stereo not given) | n
CN1C(=O)C(Cc2nc3ccccc3c(=O)n2C)c2cc(Br)ccc21 (stereo not given) | n
COc1cccc(CC2(CO)CCCN(c3nnnn3-c3ccccc3)C2)c1 (stereo not given) | n
